This excerpt belongs to a sample that is enriched for hits.
RmlCD inh mix – RmlC/RmlD inhibition, mixture screen. RmlC/RmlD coupled enzyme inhibition, 384-well mixture HTS. inhibition, % at 5.5 µM. 110,000 compounds, 0.39% hits. AID 1532; in the data active = inhibition above about 30%, passing the limit was not always enough; inconclusive = no clear call, values can overlap the other calls
HIV RNase H inh-1 – inhibitors of HIV-1 reverse transcriptase RNase H; 65,000 compounds, 1.9% hits; P04585; AID 565; RT-RNase H RNA/DNA duplex cleavage, fluorescence; inhibition, % at 10 µM; in the data active = inhibition above about 50%
HIV RNase H inh-2 – confirmation of HIV-1 reverse transcriptase RNase H inhibitors; Recombinant RT RNase H, fluorescent RNA/DNA duplex cleavage; 1,000 compounds, 39% hits; inhibition, % at 10 µM; shares compounds with HIV RNase H inh-1; in the data active = inhibition above about 48%; inconclusive = no clear call, values can overlap the other calls
* hit, by the source's call; ? = inconclusive; . = no result shown; + = active, no number.

SMILES | RmlCD inh mix | HIV RNase H inh-1 | HIV RNase H inh-2
O=C(c1ccco1)N1CCN(C(=O)c2cc(-c3ccccc3)nc3ccccc23)CC1 | 12 | . | .
Cn1c(SCc2ccccc2)nnc1-c1cnccn1 | -8 | . | .
C=CCc1ccc(OCCOc2cccc3ccc(C)nc23)c(OC)c1 | -3 | . | .
S=C(Nc1ccc(Cl)cc1)N1CCOCC1 | -13 | . | .
COc1cccc(-c2nnc3n2N=C(c2cccc(Br)c2)CS3)c1 | -3 | 54* | ?
O=C(Nc1nnc(Cc2ccccc2)s1)c1ccco1 | 3 | . | .
COc1ccc(Cc2nc(-c3cccs3)no2)cc1OC | 3 | 72* | 12
COc1ccc(CCNC(=O)Cn2cnc3c(cnn3-c3ccccc3Cl)c2=O)cc1OC | -10 | -11 | .
NC(=O)c1sc2nc(-c3ccco3)ccc2c1N | 3 | . | .
COCCCNC(=O)C1CCCN(C(=O)Nc2ccc(OC)cc2)C1 (stereo not drawn) | 2 | -22 | .
O=C(Nc1ccc(-c2noc(CCc3ccccc3)n2)cc1)c1cccnc1 | -9 | -10 | .
CN1C(=O)N(C)C(=O)C2(Sc3ccccc3C2=O)C1=O | + | -6 | .
Oc1ccc(C=Nc2cccc3ncccc23)c(O)c1 | -13 | 1 | .
COc1ccc(N2CCCn3c2nc2c3c(=O)n(CCc3ccccc3)c(=O)n2C)cc1 | 12 | -21 | .
O=C(CSC1=NS(=O)(=O)c2ccccc21)Nc1ccccc1 | 0 | 55* | 7
CCOC(=O)c1c(N)sc2c1CCC1C(=O)N(C3CCCCC3)C(=O)C21 (stereo not drawn) | -5 | 74* | 68*
Cc1cc(C)c2c(=O)n(CC(=O)N3CCC(Cc4ccccc4)CC3)sc2n1 | . | 79* | 10
O=C(Nc1nc2ccccc2n1Cc1ccccc1)c1ccco1 | -8 | -86 | .
Nc1c(C(=O)NCC2CCCO2)sc(=S)n1-c1ccccc1 (stereo not drawn) | -3 | 84* | ?
Cc1ccc(N2C(=O)C3C(C2=O)C2C=CC3C23CC3)cc1 (stereo not drawn) | -1 | 1 | .
c1ccc(Cn2ncc3ccccc32)cc1 | 8 | -52 | .
CCn1c(SCC(=O)NCc2ccc3c(c2)OCO3)nnc1-c1c[nH]c2ccccc12 | -9 | 3 | .
Cn1cccc1-c1nc2ccc(NC(=O)c3cccs3)cc2[nH]1 | -6 | 0 | .
CC(C)C[C@H]1C(=O)N2CCCC2[C@]2(O)O[C@](NC(=O)[C@@H]3C=C4c5cccc6[nH]cc(c56)CC4N(C)C3)(C(C)C)C(=O)N12 (stereo partly drawn) | -3 | . | .
Cc1ccc(Cn2c(=S)[nH]c3ccc(N4CCOCC4)cc3c2=O)o1 | 14 | 64* | .
SMILES | RmlCD inh mix | HIV RNase H inh-1 | HIV RNase H inh-2
Cc1cccn2c(=O)c3cc(C#N)c(=NC(=O)c4ccncc4)n(Cc4ccco4)c3nc12 | . | -3 | .
CCOC(=O)c1nnc2c(Br)c(-c3ccccc3)nn2c1C | -8 | . | .
COC(=O)c1ccc2c(c1)N(Cc1nc(-c3cccc(C)c3)oc1C)C(=O)C1CCCN21 (stereo not drawn) | 4 | 71* | 67*
CCn1c(=O)cc(SCC(=O)N2CCN(c3ccccc3OC)CC2)c2ccccc21 | -10 | 71* | 9
Cc1cccn2cc(-c3ccc(NC(=O)Cc4ccccc4)cc3)nc12 | 7 | . | .
CCOC(=O)c1cnc(SC2CCc3ccccc3C2=O)nc1N (stereo not drawn) | 5 | -4 | .
N#Cc1c(N)oc(-c2ccco2)c1-c1ccco1 | -33 | -45 | .
c1ccc2c(c1)c1ccccc1n1c(-c3ccc4c(c3)OCO4)nnc21 | 5 | . | .
CCOC(=O)c1c(N)sc2c1CCSC2 | -19 | . | .
C=CCn1c(=O)c(C(=O)Nc2nnc(C)s2)c(O)c2ccccc21 | . | 83* | 98*
Cc1ccccc1NC(=O)C1CCN(c2cc(-c3ccccc3)nc3ncnn23)CC1 | -15 | . | .
COc1cc(-c2nnc3sc(Cc4ccc(Cl)cc4)nn23)cc(OC)c1OC | . | 56* | 92*
O=C(NCCCN1CCCC1=O)c1ccc(Cl)c(NS(=O)(=O)c2ccc(F)cc2)c1 | -12 | 3 | .
CC1(C)CC(=O)C2=C(C1)Nc1ccccc1NC2c1cccnc1 (stereo not drawn) | -16 | 4 | .
Cc1cc(C)c(NC(=O)Cn2c(=O)n(Cc3ccco3)c(=O)c3ccccc32)c(C)c1 | -10 | 69* | 73*
O=C(O)CCNc1cc2ccccc2cc1C(=O)O | -17 | 0 | .
NS(=O)(=O)c1cccnc1Nc1c(Cl)cccc1Cl | -9 | . | .
Cc1ccc(-c2ccc(CCC(=O)O)o2)cc1 | 7 | . | .
CCOc1ccc2nc(NCCCNS(=O)(=O)c3ccccc3)c(C#N)cc2c1 | -31 | -24 | .
Fc1ccccc1CSc1nc2ncccc2[nH]1 | 7 | 88* | 60*
O=C1CC(c2ccccc2)Cc2nc(N3CCc4ccccc43)ncc21 (stereo not drawn) | -2 | 78* | 94*
CC(C)(C)C1=Nn2c(nnc2-c2ccccn2)SC1 | 11 | 64* | 70*
S=C1NC[C@H](Cc2ccccc2)N1CCCCC1CCCCC1 | -2 | . | .
COc1ccc(N2CSC3=C(C#N)C(c4ccc(OC)c(OC)c4)CC(=O)N3C2)c(OC)c1 (stereo not drawn) | 13 | 82* | 67*
COC(=O)c1ccc(CSc2nc3c(cnn3-c3ccc(F)cc3)c(=O)[nH]2)o1 | -10 | 7 | .
SMILES | RmlCD inh mix | HIV RNase H inh-1 | HIV RNase H inh-2
O=C1c2ccccc2C(=O)N1c1ccc(-c2nc3ccccc3o2)cc1 | 29 | 13 | .
COc1cccc(-n2nnnc2SCC(=O)Nc2ccc(C(C)=O)cc2)c1 | 5 | . | .
C#CCNC(=O)C1=C[C@@H](C)C[C@@H](OCc2ccc(CO)cc2)O1 | 6 | . | .
CCn1ncc(C2=NOC(C(=O)NCc3ccccc3)C2)c1C (stereo not drawn) | -9 | 50* | 26
COc1ccc2cc3cc(C(=O)NCc4ccco4)oc3nc2c1 | 136 | . | .
O=c1/c(=C/c2cccc3ccccc23)sc2ncnn12 | -4 | 96* | 0
O=C1C2C3C=CC(CO)(O3)C2C(=O)N1c1ccccc1-c1ccccc1 (stereo not drawn) | -16 | 61* | -5
CN(C(=O)c1ccccn1)c1nnc(-c2ccncc2)s1 | . | 0 | .
Cc1cc(NC(=O)c2ccc(S(=O)(=O)N3CCCC3)cc2)nc2c1c(=O)oc1ccccc12 | 12 | 72* | .
CCn1c(=O)c(=O)[nH]c2cc(C(=O)N3CCN(c4ccccc4F)CC3)ccc21 | -15 | -1 | .
CC(C)C(NS(=O)(=O)c1cccs1)C(=O)NCc1ccc2c(c1)OCO2 (stereo not drawn) | -1 | -5 | .
Cc1cccc(NC(=O)c2ccccc2[N+](=O)[O-])n1 | -1 | . | .
Cc1onc(-c2c(F)cccc2Cl)c1C(=O)NC1CCSC1=O (stereo not drawn) | -10 | . | .
Cc1ccc(S(=O)(=O)N2CCCC(C(=O)NC3=NCCS3)C2)cc1 (stereo not drawn) | 7 | -2 | .
COc1ccc(N2CSC3=C(C#N)C(c4cc(OC)c(OC)cc4OC)CC(=O)N3C2)c(OC)c1 (stereo not drawn) | 7 | 86* | 73*
CCCOCCOC(=O)C1=C(C)NC(=O)NC1c1cc(Cl)c(O)c(OC)c1 (stereo not drawn) | -9 | -1 | .
Cc1ccc2cc(C#N)c(SCC(=O)NCC3CCCO3)nc2c1 (stereo not drawn) | -1 | -37 | .
O=C(O)c1cc(-c2ccccc2)nc2ccccc12 | 4 | -7 | .
Fc1cccc(F)c1CSc1nc2ccccc2[nH]1 | -16 | . | .
COc1ccc2nc(NC(=O)C(NS(=O)(=O)c3cccs3)C(C)C)sc2c1 (stereo not drawn) | 6 | -4 | .
COc1ccc(CCNC(=O)c2cc3c(=O)n4cccc(C)c4nc3n(Cc3ccncc3)c2=N)cc1 | . | -2 | .
COC(=O)c1nn(-c2ccc3c(c2)OCO3)cc1O | -2 | . | .
